This passage reports composite z-score and z-score results from PubChem BioAssay.

SMILES strings stand for the structures. Calls of active or inactive are those of the source. Unless noted, no rule for the calls is given here.

The nature of assay [1]: compounds binding Alexa647 anti-His antibody – biochemical, small-molecule microarray, 635 nm fluorescence, artefact control for SMM control protein annotation, primary screen (AID 1128).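 Also: score merges feature fluorescence with signal-to-noise for each printed compound spot.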 The conditions noted are these: higher = more signal.
Assay [2] deals with Human papillomavirus type 1a E7 protein (residues 1-88). Kind of assay: HPV1a E7 small-molecule binders, primary screen, biochemical, small-molecule microarray, residues 1-88, 635 nm (AID 1129). The conditions noted are these: small-molecule microarray binding, fluorescence 635 nm; higher = more signal.
Assay [3] deals with Focal adhesion kinase 1 (Homo sapiens) (UniProt Q05397). Briefly: PTK2 protein binding on printed compound slides – biochemical, small-molecule microarray, 635/667 nm fluorescence, BSA, DTT, primary screen (AID 1130).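 Also: composite of spot emission at 667 nm and signal to noise over triplicate slides.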 The conditions noted are these: 635 nm fluorescence, higher = more signal.
Assay [4] relates to Fibrinogen (Alexa647-labelled). Briefly: Alexa647-fibrinogen binding to printed small molecules – biochemical, small-molecule microarray, 635/667 nm fluorescence, artefact control for SMM control-protein annotation, profiling panel (AID 1131).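 Also: z-score merges 667 nm fluorescence with per-spot signal-to-noise over triplicate slides.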 The conditions noted are these: fibrinogen-A647 binding fluorescence, higher = more signal.
For assay [5], the target named is Follistatin (Homo sapiens) (UniProt P19883). Kind of assay: FST protein binding to printed compounds – biochemical, small-molecule microarray, 635/667 nm fluorescence, primary screen (AID 1132). The settings on record: 635 nm fluorescence, higher = more signal.
The target of assay [6] is Fibroblast growth factor 2 (Homo sapiens) (UniProt P09038). Kind of assay: basic fibroblast growth factor binding to printed compounds – biochemical, small-molecule microarray, 635/667 nm fluorescence, primary screen (AID 1133). The conditions noted are these: FGF2, fluorescence 635/667, higher = more signal.
A short description of assay [7]: JC-1 mitochondrial potential readout, lung cancer cells – cell-based, A549, JC-1 fluorescence, basal, 24 h, 100 nL, profiling panel (AID 1138).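 Also: A549 lung adenocarcinoma cells under basal conditions with no added stimulus; test concentration not given here.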 The conditions noted are these: higher = more signal.
Assay [8] has as its system Lefty1. Kind of assay: Lefty1 protein binding to printed compounds – biochemical, small-molecule microarray, 635/667 nm fluorescence, primary screen (AID 1139). The settings on record: fluorescence 635/667, higher = more signal.
Assay [9] deals with wheat germ agglutinin (Triticum aestivum), Alexa647-labelled. Briefly: Alexa647-WGA lectin binding to printed small molecules – biochemical, small-molecule microarray, 635/667 nm fluorescence, artefact control for SMM control-protein annotation, profiling panel (AID 1140).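 Also: score merges 667 nm feature emission with signal to noise over triplicate slides.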 The conditions noted are these: WGA-A647 binding, 635 nm fluorescence, higher = more signal.
Assay [10] concerns the target Luciferin 4-monooxygenase (Photinus pyralis) (UniProt P08659). Briefly: inhibition of purified Photinus pyralis luciferase – biochemical, luminescence, purified enzyme, 2006 set, primary screen (AID 1141).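 Also: cell-free assay with purified firefly luciferase at 100 ng per well in PBS; test concentration not given here.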 The conditions noted are these: purified firefly luciferase, SteadyGlo luminescence, 30 min; higher = more signal, called active from +8 up or from −8 down.
For assay [11], the system named is Wnt5a (protein binding on small-molecule microarray). Briefly: small molecules binding Wnt5a protein – biophysical, small-molecule microarray, 635/667 nm fluorescence, primary screen (AID 1142).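 Also: fluorescence read at 667 nm with signal to noise per printed feature.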 The conditions noted are these: 635 nm fluorescence, higher = more signal.
The nature of assay [12]: ATP-based viability of Huh7 replicon cells – cell-based, CellTiter-Glo luminescence, basal, 48 h, cytotoxicity control for HCV replication inhibitor project, primary screen (AID 1143).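 Also: Huh7 hepatoma cells carrying a hepatitis C replication reporter with no stimulus; test concentration not given here.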 The conditions noted are these: higher = more signal, called active from +8 up or from −8 down. A general note: In antiviral work, replicon cells carry a viral genome segment that copies itself.

Assay [13] can be described thus: Pseudomonas biofilm growth suppression – PAO1 strain, BacTiter-Glo luminescence, LB-PBS, primary screen (AID 1144). The conditions noted are these: P. aeruginosa PAO1 biofilm, 12 h, higher = more signal.
A short description of assay [14]: basal CRE-LacZ reporter activity in PC12 – cell-based, unstimulated, primary screen (AID 1145). The settings on record: no forskolin, luminescence, 4.5 h, higher = more signal, called active from +8 up or from −8 down.
The nature of assay [15]: forskolin-driven CRE-LacZ activity in PC12 – cell-based, CRE-LacZ reporter, forskolin-stimulated, primary screen (AID 1146).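 Also: PC12 cells with 6xCRE LacZ reporter stimulated by forskolin 10 µM; beta-galactosidase reporter signal reflecting CREB driven transcription.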 The settings on record: luminescence, 4.5 h, higher = more signal, called active from +8 up or from −8 down.
Assay [16] deals with Streptavidin (Streptomyces avidinii) (UniProt P22629). Kind of assay: compounds binding control protein streptavidin – biophysical, small-molecule microarray, 635/667 nm fluorescence, artefact control for SMM compound annotation, primary screen (AID 1147).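 Also: signal reflects streptavidin binding to arrayed compounds as a control protein.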 The conditions noted are these: higher = more signal.
Assay [17] is described as follows: probe aInhba binding on compound microarray – biochemical, small-molecule microarray, 635/667 nm fluorescence, primary screen (AID 1148).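 Also: score merges 667nm spot fluorescence with signal-to-noise for antibody binding to printed compounds.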 The conditions noted are these: higher = more signal.
Assay [18] has as its target Torsin-1A (Homo sapiens) (UniProt O14656). Kind of assay: TOR1A wild-type binding on microarray – cell lysate, small-molecule microarray, lysate, 635/667 nm, primary screen (AID 1149). The settings on record: COS7 hTOR1A-WT lysate, 635 nm fluorescence, higher = more signal.
For assay [19] the target is unchanged. Briefly: torsin A mutant lysate binding on microarrays – cell lysate, small-molecule microarray, COS7 lysate, 635/667 nm fluorescence, primary screen (AID 1150).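 Also: score pools 667 nm emission and signal to noise measuring lysate protein binding.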 The settings on record: COS7 hTOR1A mutant lysate, 635 nm fluorescence, higher = more signal.
In assay [20] the test system is Sonic hedgehog protein (Shh). Kind of assay: Sonic hedgehog microarray binding compounds – biochemical, small-molecule microarray, 635/667 nm fluorescence, primary screen (AID 1151).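 Also: Shh protein binding to compounds spotted on small-molecule microarray slides; score combines spot fluorescence intensity with signal-to-noise across triplicate slides.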 The conditions noted are these: 635 nm fluorescence, higher = more signal.

Luciferin 4-monooxygenase (Photinus pyralis), sequence (P08659 whole entry, looked up): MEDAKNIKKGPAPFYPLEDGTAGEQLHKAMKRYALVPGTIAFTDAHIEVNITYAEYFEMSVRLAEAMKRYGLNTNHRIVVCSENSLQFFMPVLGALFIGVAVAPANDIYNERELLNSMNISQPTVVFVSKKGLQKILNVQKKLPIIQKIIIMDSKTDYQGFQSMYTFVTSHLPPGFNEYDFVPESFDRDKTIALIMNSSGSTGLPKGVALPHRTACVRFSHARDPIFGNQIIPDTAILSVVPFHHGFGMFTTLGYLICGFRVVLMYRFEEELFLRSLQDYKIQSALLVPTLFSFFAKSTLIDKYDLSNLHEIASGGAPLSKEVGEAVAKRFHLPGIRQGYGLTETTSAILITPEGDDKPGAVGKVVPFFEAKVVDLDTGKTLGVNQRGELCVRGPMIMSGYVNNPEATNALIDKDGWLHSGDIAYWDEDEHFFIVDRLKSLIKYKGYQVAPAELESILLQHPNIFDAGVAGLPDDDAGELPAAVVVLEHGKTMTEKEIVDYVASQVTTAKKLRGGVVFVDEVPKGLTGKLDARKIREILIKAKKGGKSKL
Fibroblast growth factor 2 (Homo sapiens), sequence (P09038 whole entry, looked up): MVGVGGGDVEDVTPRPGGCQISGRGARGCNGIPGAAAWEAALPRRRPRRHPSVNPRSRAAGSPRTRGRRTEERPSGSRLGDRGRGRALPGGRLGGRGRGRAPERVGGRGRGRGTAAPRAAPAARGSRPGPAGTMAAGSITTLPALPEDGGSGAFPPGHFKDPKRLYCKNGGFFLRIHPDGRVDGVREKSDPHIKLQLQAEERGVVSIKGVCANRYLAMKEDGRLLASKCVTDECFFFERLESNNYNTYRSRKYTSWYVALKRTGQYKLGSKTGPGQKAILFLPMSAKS
Streptavidin (Streptomyces avidinii), sequence (P22629 whole entry, looked up): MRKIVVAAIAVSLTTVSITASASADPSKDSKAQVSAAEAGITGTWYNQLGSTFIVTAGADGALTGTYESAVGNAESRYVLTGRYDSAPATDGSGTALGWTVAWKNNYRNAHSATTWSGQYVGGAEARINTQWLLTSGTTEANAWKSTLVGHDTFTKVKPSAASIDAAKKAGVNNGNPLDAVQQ
Torsin-1A (Homo sapiens), sequence (O14656 whole entry, looked up): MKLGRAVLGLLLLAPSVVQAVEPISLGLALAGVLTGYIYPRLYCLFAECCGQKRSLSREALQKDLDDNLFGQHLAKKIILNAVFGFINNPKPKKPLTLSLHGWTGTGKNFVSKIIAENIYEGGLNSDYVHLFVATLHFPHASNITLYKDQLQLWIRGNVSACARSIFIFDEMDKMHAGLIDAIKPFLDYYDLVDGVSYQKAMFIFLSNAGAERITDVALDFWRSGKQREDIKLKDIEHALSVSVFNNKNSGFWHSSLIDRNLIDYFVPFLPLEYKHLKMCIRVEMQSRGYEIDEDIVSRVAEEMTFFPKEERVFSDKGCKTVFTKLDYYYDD
Focal adhesion kinase 1 (Homo sapiens), sequence (Q05397 whole entry, looked up): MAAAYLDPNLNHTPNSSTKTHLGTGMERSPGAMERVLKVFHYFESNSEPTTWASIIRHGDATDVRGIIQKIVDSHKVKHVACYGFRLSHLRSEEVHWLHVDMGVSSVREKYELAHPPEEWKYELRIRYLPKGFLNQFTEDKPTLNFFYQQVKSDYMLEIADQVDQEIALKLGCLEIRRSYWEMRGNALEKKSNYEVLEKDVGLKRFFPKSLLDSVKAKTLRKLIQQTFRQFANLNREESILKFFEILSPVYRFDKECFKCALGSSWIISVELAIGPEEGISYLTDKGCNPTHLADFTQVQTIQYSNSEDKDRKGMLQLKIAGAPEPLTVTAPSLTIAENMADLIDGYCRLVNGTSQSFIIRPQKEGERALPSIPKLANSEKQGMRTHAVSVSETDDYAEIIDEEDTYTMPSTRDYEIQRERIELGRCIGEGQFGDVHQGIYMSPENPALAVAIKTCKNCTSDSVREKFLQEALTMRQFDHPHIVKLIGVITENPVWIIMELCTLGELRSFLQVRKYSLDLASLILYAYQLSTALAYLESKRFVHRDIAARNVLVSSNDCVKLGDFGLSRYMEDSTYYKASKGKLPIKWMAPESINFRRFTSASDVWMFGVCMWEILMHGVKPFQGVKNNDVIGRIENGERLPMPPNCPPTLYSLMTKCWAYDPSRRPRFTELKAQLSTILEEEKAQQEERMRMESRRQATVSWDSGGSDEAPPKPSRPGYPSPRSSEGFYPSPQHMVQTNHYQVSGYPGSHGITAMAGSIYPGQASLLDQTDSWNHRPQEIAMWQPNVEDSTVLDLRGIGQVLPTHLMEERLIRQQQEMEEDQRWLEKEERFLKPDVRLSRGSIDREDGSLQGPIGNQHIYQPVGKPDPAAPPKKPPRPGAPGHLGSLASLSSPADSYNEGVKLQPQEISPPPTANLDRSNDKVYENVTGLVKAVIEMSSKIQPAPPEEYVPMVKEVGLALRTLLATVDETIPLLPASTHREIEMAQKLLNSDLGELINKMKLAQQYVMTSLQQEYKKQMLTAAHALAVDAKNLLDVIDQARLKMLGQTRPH
Follistatin (Homo sapiens), sequence (P19883 whole entry, looked up): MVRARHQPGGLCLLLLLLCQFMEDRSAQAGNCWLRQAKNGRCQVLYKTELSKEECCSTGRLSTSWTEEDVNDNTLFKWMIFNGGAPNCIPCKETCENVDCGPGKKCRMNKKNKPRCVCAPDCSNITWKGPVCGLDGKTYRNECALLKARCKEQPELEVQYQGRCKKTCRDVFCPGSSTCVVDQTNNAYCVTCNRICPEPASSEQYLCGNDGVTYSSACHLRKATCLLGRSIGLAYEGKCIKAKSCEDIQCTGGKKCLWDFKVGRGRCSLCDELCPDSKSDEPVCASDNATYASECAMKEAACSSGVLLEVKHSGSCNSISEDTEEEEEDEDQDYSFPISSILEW

`CCCC=C(CCC)[C@@H](NC(=O)Oc1ccc(F)cc1)c1ccc(C(=O)OC)cc1`: the composite z-score is 0.421 in assay [1]; 1.15 in assay [2]; 0.401 in [3]; 0.906 in [4]; 0.746 in assay [5]; -0.161 in assay [6]. In addition, the composite z-score in assay [8] is -0.186; in assay [9], 1.09; in [11] it was 0.0931; in assay [16], 1.55; in assay [17], 0.329; in [18], -0.0302. Further, the composite z-score in assay [19] is 0.262; in assay [20], -0.69. Moreover, the z-score in assay [7] is 2.89; in assay [10] it was 0.516 (inactive); in assay [12], -3.08 (inactive); in assay [13], -0.135 (inactive); in assay [14], 0.194 (inactive); in [15] it was 1.43 (inactive).

Take `COc1ccc([Si](C)(C)[C@H]2[C@H](CCn3cc([C@H](O)c4ccccc4)nn3)O[C@@]3(C(=O)N(Cc4cccc(N5CCOC5=O)c4)c4ccccc43)[C@@H]2C)cc1`: the composite z-score is 0.0694 in [1]; 0.679 in [2]; 0.0871 in assay [3]; 0.401 in [4]; 1.28 in assay [5]; 0.669 in assay [6]. In addition, the composite z-score in [8] was 0.892; in assay [9], 0.22; in [11] it was 0.488; in assay [16], 0.283; in assay [17] it was -0.362; in assay [18], 0.132. Also, the composite z-score in assay [19] is 0.199; in [20], 1.5. Besides, the z-score in assay [7] was 0.711; in assay [10], 0.387 (inactive); in [12] it was -1.78 (inactive); in assay [13], -0.394 (inactive); in assay [14], -0.36 (inactive); in [15] it was 1.32 (inactive).

With `CC(C)C[C@H]1NC(=O)[C@@]23C(=O)N[C@@H](Cc4ccccc4)C2[C@H](C)[C@@]2(C)O[C@H]2C3/C=C/C/C=C\CNC(=O)[C@H](Cc2ccccc2)NC1=O` (stereo not given in full), the composite z-score in [1] was 0.218; in assay [2], 0.45; in assay [3], -0.291; in assay [4], 0.183; in assay [5], 1.01; in assay [6] it was 0.717. Besides, the composite z-score in [8] was 1.24; in [9], -0.204; in assay [11], 0.234; in [16], -0.279; in assay [17] it was -0.0189; in assay [18] it was 0.839. For the same compound, the figures for the composite z-score in assay [19] and in [20] were 0.716 and 2.06, respectively. Also, the z-score in assay [7] is 0.156; in assay [10], -3.01 (inactive); in [12], -0.73 (inactive); in assay [13], -0.137 (inactive); in [14], -0.416 (inactive); in assay [15], -0.862 (inactive).

Take `CCOC(=O)C1=CCC(c2ccccc2)N(S(=O)(=O)CC[Si](C)(C)C)C1` (stereo not given): the composite z-score in assay [1] was 0.149; in [2], -0.401; in [3], 0.384; in assay [4], -0.325; in [5], -0.172; in [6] it was -0.617. For the same compound, the composite z-score was -0.503 in assay [8]; 0.0225 in assay [9]; -0.386 in assay [11]; -0.192 in [16]; -0.363 in assay [17]; 1.04 in assay [18]. Moreover, the composite z-score in assay [19] is 0.673; in assay [20] it was -0.302. The z-score was 3.06 in assay [7]; 1.2 (inactive) in assay [10]; -4.87 (inactive) in assay [12]; -0.296 (inactive) in assay [13]; -0.322 (inactive) in assay [14]; 0.497 (inactive) in assay [15].

`COc1ccc(C(O)C2C=CC3C(=O)NC(=O)C3N2Nc2ccccn2)c2ccccc12` (stereo not given): the composite z-score was 0.516 in [1]; -0.609 in assay [2]; -0.106 in assay [3]; 0.0992 in assay [4]; 0.488 in assay [5]; 0.524 in assay [6]. The composite z-score in assay [8] was -0.0665; in assay [9] it was 0.788; in [11], 0.0373; in assay [16], -0.0105; in assay [17] it was -0.0791; in assay [18] it was 0.239. The composite z-score is -0.274 in assay [19] and 0.448 in [20]. The z-score is -1.15 in assay [7]; -1.46 (inactive) in [10]; 1.04 (inactive) in [12]; -0.507 (inactive) in [13]; -0.133 (inactive) in assay [14]; 0.214 (inactive) in assay [15].
